Source: PubChem BioAssay
Sampled rows, rich in hits. Any-hit rate of the full collection: about 9.5%.
NS1 inh: qHTS Assay for Inhibitors of Influenza NS1 Protein Function | Potency, µM (titrated, usually from 46.1 µM), inactives show top-dose activity, positive = more growth | 270,000 tested, 0.4% active | AID 2326, 2010; calls by dose curve; note: actives are rising curves; nearly all actives have a fitted effect of over 50% in size
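Recovery from NS1-induced slow growth read by OD600 in budding yeast switched to galactose assay medium (pH 6.0, -URA) at 1:100 dilution. Compound 23 nl per well; the matching strain lacking NS1 serves as control.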
SARS PLpro yeast: qHTS of Yeast-based Assay for SARS-CoV PLP | S. cerevisiae expressing SARS-CoV PLpro, growth rescue | Potency, µM (highest dose often 32.9 µM), for the others: top-dose activity, positive = growth rescue, most hits filed as activators | 330,000 tested, 0.19% active; calls by dose curve; note: 0% is about no effect; nearly all actives have a fitted effect of over 55% in size
Pf growth 96h: Primary qHTS for delayed death inhibitors of the malarial parasite plastid, 96 hour incubation | P. falciparum luciferase reporter growth, 96 h | Potency, µM (highest dose often 28.7 µM), inactives show at the highest dose activity change, negative = inhibition, usual class: inhibitors | 320,000 tested, 6.9% active | AID 504834, 2011; note: % is set by controls: 0 for no effect and ±100 for the full control effect
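Plates of compound plus infected erythrocytes (2% hematocrit, 0.05% parasitemia final) incubate 96 hours, 37 C, 5% CO2. Detection reagent added; reduced luminescence from the parasites' luciferase reporter flags inhibition.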
RE007 growth inh: qHTS Assay for Inhibitors of the HIV-1 protein Vpr. 360,000 tested, 0.21% active. Potency, µM (doses to about 92.2 µM), for inactives: top-dose activity change, negative = less growth, usual class: inhibitors. S. pombe RE007 Vpr strain, BacTiter-Glo ATP luminescence, 24 h; active = well fitted falling curve with a large enough effect; inconclusive = small, poorly fitted or top-dose-only effect; inactive = no such curve, though single readings can be large or run the other way; note: % is set by controls: 0 for no effect and ±100 for the full control effect; nearly all actives have a fitted effect of over 50% in size
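Fission yeast RE007 carrying one integrated HIV-1 vpr copy, seeded at OD 0.01 in PMG+AL medium with 23 nL pinned compound. Grown 24 h at 30 degrees; viability read by BacTiter-Glo luminescence after 5 min.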
Pf growth 48h: Primary qHTS for delayed death inhibitors of the malarial parasite plastid, 48 hour incubation; P. falciparum luciferase growth in erythrocytes, 48 h; Potency, µM (highest dose often 28.7 µM), inactives show at the top dose activity change, negative = inhibition, hits mostly inhibitors; 310,000 tested, 5.9% active; AID 504832, 2011; note: % is set by controls: 0 for no effect and ±100 for the full control effect
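Firefly luciferase activity from engineered P. falciparum reports growth; inhibitors lower the luminescent signal. Cultures contained 2% hematocrit erythrocytes at 0.1% final parasitemia.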
Starred values were filed as active, the others as inactive; ? = inconclusive; . = not tested or not shown. Unless noted, calls come from the whole dose curve; as a rule, active = well fitted inhibition curve with a large enough effect; inconclusive = small, poorly fitted or top-dose-only effect, or another doubt; inactive = no such curve, though single readings can be large or run the other way. Potency is the fitted concentration of half-maximal effect.

SMILES | NS1 inh | SARS PLpro yeast | Pf growth 96h | RE007 growth inh | Pf growth 48h
COc1ccccc1NS(=O)(=O)c1cc(NC(=O)c2[nH]c(C)c(C(C)=O)c2C)ccc1N1CCOCC1 | -7.0% | -2.1% | ? | -4.5% | 7.38µM*
Cn1c(=O)oc2cc(S(=O)(=O)N3CCCC(C(=O)N4CC=C(c5ccccc5)CC4)C3)ccc21 (configuration not stated) | 10µM* | 4.4% | -1.7% | . | .
COC(=O)c1ccc(NC(=O)CSc2nc3ccc(N4C(=O)C5C6C=CC(C6)C5C4=O)cc3s2)cc1 (configuration not stated) | ? | 28.5% | 9.28µM* | -9.0% | ?
Cc1ccc(C2OCC(C)([N+](=O)[O-])CO2)cc1 (configuration not stated) | . | . | . | 4.1% | .
COc1ccccc1NS(=O)(=O)c1cc(NC(=O)c2ccccc2C)ccc1N1CCOCC1 | . | . | . | -19.3% | .
Cc1cccc(OCc2n(CC(=O)OC3CC(C)CCC3C(C)C)c3ccccc3[n+]2C)c1 (configuration not stated) | 1.9% | -0.9% | 2.2% | 14.1% | 2.33µM*
O=C(C[C@@H](C(=O)O)N1CCOCC1)c1ccccc1 | -0.7% | . | . | . | .
C[N+](C)(C)c1nc(N)nc2c1ncn2[C@H]1O[C@@H](CO)[C@@H](O)[C@H]1O | -5.5% | . | . | . | .
COc1ccc(N(CC(=O)NC2CCS(=O)(=O)C2)S(=O)(=O)c2cc(C)ccc2C)cc1 (configuration not stated) | . | 1.5% | . | 0.0% | .
Cc1ccsc1/C=C1\CCc2ccccc2C1=O | -58.2% | -27.6% | 10.4µM* | 12.6µM* | .
CN(C)c1ccc(C(=O)c2ccc(N(C)C)cc2)cc1 | -5.7% | -14.2% | 102.6% | 0.6% | .
COc1ccccc1NS(=O)(=O)c1cc(NC(=O)Nc2cccc(C)c2)ccc1N1CCCCC1 | ? | 18.2% | 3.7µM* | 17.8% | 3.7µM*
CCOc1ccc(OCC)c(NC(=O)CN2CCN(c3ccc(C)cc3C)CC2)c1 | -34.1% | -36.5% | -7.9% | 13.5% | 8.28µM*
CCCCN(C)c1c(C)nc2ccc(C(=O)Nc3ccc(OC)c(OC)c3)cn12 | . | . | . | -16.5% | .
COc1ccccc1NS(=O)(=O)c1cc(NC(=O)c2ccncc2)ccc1N1CCCC1 | . | 1.2% | ? | -1.5% | ?
COc1ccc(NC(=O)C2CCCN(S(=O)(=O)c3ccc4c(c3)oc(=O)n4C)C2)cc1OC (configuration not stated) | -7.3% | 0.8% | ? | 7.4% | .
COc1ccc(S(=O)(=O)N2CCN(CCCOc3ccc(F)cc3)CC2)cc1OC | -6.2% | 14.2% | 4.65µM* | 13.7% | ?
O=C(NCc1ccc(F)cc1)C1CCCN(S(=O)(=O)c2cccc3nonc23)C1 (configuration not stated) | 10.7% | 4.7% | ? | -6.7% | -8.0%
O=C(O)C[C@H](Cc1ccccc1Cl)C(=O)O | -5.6% | . | . | . | .
O=C1Nc2cc(C(=O)NCCN3CCCCCC3)ccc2S/C1=C/c1ccccc1F | . | . | . | 6.5% | .
CCc1cccc(NC(=O)c2snc3c(=O)[nH]cnc23)c1 | -5.3% | -4.5% | -16.5% | 20.5% | 4.4%
O=C(NC1CCCC1)C(c1ccc(F)cc1)N(C(=O)c1csnn1)C1CC1 (configuration not stated) | -1.8% | -2.5% | -2.4% | 16.6% | 11.6%
CC(C)(C)c1cc(C(=O)N/N=C/c2ccc(-c3ccccc3[N+](=O)[O-])o2)n[nH]1 | 16.2% | 0.9% | 10.4µM* | 1.8% | 11.7µM*
O=C(Nc1ccc(F)cc1)C1CCCN(S(=O)(=O)c2cccc3nonc23)C1 (configuration not stated) | -2.1% | 9.5% | 3.7µM* | -10.0% | -20.2%
Cc1ccc(NC(=O)c2ccccc2NS(=O)(=O)c2ccc(Cl)s2)cc1S(=O)(=O)N1CCOCC1 | 15.7% | 0.4% | ? | -5.9% | 11.7µM*
SMILES | NS1 inh | SARS PLpro yeast | Pf growth 96h | RE007 growth inh | Pf growth 48h
COc1ccc(S(=O)(=O)Nc2cc(C)nn2-c2ccccc2)cc1 | 17.1% | 7.6% | 34.2% | 22.6% | .
O=S(=O)(c1ccccc1)c1cnn(-c2ccccc2)c1-c1ccc(Cl)cc1 | 22.6% | -11.6% | 2.94µM* | -4.4% | 11.7µM*
O=C(CSc1ccc(Cl)cc1)NNC(=O)c1ccco1 | 1.1% | -2.0% | 14.7µM* | 7.8% | 14.9%
COc1ccccc1NS(=O)(=O)c1cc(NC(=O)c2cc(F)c(F)c(F)c2F)ccc1N1CCOCC1 | . | -0.5% | . | 2.9% | .
O=C(N/N=C/c1ccc(-c2cccc([N+](=O)[O-])c2)o1)c1ccccc1O | . | -1.2% | 101.7% | -6.6% | ?
O=C(N/N=C/c1ccc(-c2cccc(C(F)(F)F)c2)o1)c1ccccc1Br | 6.8% | -7.9% | 70.9% | -14.6% | 0.5%
Cn1c(=O)oc2cc(S(=O)(=O)NCCC(=O)N3CCN(c4ccccc4F)CC3)ccc21 | 8.7% | 4.5% | 31.8% | 9.3% | ?
CCN1C(=O)c2ccccc2Sc2ccc(C(=O)NCCCN3CCCCC3)cc21 | -2.0% | 0.0% | 10.4µM* | 2.3% | -17.0%
CCCCNC(=O)Nc1ccc2c(c1)N(C)C(=O)c1ccccc1S2 | -4.1% | 0.8% | 3.29µM* | 10.2% | ?
CCCCN(C(=O)CSCc1c(C)noc1C)c1c(N)n(CCCC)c(=O)[nH]c1=O | . | 1.6% | 6.8% | -0.2% | ?
Cc1ccccc1/C=C1\CCCc2ccccc2C1=O | -18.3% | -22.5% | 210.7% | -15.6% | 170.1%
CCCN(CC1CC1)CC(O)c1ccccc1 (configuration not stated) | 6.0% | -1.7% | 13.1µM* | 8.6% | 14.7µM*
O=C(C1CCCN(S(=O)(=O)c2cccc3nonc23)C1)N1CCN(c2cccc(Cl)c2)CC1 (configuration not stated) | 6.0% | -2.2% | 7.38µM* | -11.7% | .
CCOC(=O)C1CCN(C(=O)CCN2C(=O)C3C4C=CC(C4)C3C2=O)CC1 (configuration not stated) | 1.0% | -1.7% | 5.22µM* | 16.4% | 28.1%
CN(C)Cc1c(O)ccc2c(-c3ccccc3)cc(=O)oc12 | -6.5% | -1.2% | 9.28µM* | 8.1% | -8.8%
COc1ccc(-c2c(S(=O)(=O)c3ccccc3)cnn2-c2ccccc2)cc1 | 6.4% | -3.6% | 6.57µM* | 0.9% | ?
CN(C)c1ccc(C(=C2C=CC(=[N+](C)C)C=C2)c2c(O)c(S(=O)(=O)[O-])cc3cc(S(=O)(=O)O)ccc23)cc1 | . | . | 6.01µM* | . | ?
COCCn1c(N)c(C(=O)NCc2cccs2)c2nc3ccccc3nc21 | -101.5% | -25.1% | ? | 10.6% | ?
CCCc1nc2ccccc2c(C(=O)OCC(=O)NCc2ccc3c(c2)OCO3)c1CC | 1.6% | -31.7% | 8.28µM* | -2.4% | 10.4µM*
